Assay results as given in ChEMBL document CHEMBL2218924, “A broad activity screen in support of a chemogenomic map for kinase signalling research and drug discovery” (Biochem J, 2013).

Columns and labels:
[1] = biological target: Death-associated protein kinase 1 (Homo sapiens) (UniProt P53355); conditions: at 10 µM
[2] = biological target: Death-associated protein kinase 2 (Homo sapiens) (UniProt Q9UIK4); conditions: at 1 µM
[3] = biological target: Death-associated protein kinase 2 (Homo sapiens) (UniProt Q9UIK4); conditions: at 10 µM
[4] = biological target: T1, Serine/threonine-protein kinase DCLK2 (Homo sapiens) (UniProt Q8N568); conditions: at 1 µM
T1 sequence (whole entry): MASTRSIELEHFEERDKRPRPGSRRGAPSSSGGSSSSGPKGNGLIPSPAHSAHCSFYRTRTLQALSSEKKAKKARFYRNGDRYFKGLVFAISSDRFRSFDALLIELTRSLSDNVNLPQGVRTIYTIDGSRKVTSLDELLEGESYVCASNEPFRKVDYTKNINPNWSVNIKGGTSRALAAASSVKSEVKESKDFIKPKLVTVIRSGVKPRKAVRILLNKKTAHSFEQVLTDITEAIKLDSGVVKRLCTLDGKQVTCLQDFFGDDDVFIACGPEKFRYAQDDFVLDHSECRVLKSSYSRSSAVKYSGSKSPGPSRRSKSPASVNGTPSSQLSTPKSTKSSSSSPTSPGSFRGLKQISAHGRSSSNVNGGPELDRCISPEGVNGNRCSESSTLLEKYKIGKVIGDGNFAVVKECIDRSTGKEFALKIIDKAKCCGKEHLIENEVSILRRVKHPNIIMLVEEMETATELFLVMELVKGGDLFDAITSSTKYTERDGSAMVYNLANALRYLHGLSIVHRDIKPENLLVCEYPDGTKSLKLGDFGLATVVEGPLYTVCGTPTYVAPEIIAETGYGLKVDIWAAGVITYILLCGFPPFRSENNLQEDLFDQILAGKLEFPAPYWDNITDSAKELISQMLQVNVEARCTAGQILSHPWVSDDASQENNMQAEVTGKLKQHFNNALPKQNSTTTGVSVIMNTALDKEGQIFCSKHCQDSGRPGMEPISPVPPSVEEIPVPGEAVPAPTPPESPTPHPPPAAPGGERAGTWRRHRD

[5] = biological target: T1, Serine/threonine-protein kinase DCLK2 (Homo sapiens); conditions: at 10 µM
[6] = biological target: T2, Discoidin domain-containing receptor 2 (Homo sapiens) (UniProt Q16832); conditions: at 1 µM
T2 sequence (whole entry): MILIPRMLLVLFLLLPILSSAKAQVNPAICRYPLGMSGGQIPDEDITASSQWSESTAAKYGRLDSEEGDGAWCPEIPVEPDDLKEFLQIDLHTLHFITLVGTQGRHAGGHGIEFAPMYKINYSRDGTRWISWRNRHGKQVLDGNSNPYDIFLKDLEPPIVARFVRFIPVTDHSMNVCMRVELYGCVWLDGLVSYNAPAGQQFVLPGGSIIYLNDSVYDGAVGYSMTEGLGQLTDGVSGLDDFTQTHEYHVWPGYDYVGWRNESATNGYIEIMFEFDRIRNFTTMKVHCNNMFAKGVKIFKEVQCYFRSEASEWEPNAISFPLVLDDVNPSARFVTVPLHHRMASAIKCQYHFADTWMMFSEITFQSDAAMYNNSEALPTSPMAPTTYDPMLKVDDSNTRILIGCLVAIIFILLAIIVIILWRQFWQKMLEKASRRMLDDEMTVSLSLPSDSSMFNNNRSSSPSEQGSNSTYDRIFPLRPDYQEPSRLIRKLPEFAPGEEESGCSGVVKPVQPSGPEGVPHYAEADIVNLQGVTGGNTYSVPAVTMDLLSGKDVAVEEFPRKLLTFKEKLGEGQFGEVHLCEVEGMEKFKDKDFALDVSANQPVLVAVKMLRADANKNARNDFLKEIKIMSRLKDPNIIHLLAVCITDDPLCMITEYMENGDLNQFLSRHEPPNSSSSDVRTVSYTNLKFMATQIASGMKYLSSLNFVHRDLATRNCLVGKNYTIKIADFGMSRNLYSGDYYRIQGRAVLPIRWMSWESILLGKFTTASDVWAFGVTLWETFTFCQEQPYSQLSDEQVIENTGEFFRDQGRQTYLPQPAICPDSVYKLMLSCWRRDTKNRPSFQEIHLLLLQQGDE

[7] = biological target: T2, Discoidin domain-containing receptor 2 (Homo sapiens); conditions: at 10 µM
[8] = biological target: T3, Myotonin-protein kinase (Homo sapiens) (UniProt Q09013); conditions: at 1 µM
T3 sequence (whole entry): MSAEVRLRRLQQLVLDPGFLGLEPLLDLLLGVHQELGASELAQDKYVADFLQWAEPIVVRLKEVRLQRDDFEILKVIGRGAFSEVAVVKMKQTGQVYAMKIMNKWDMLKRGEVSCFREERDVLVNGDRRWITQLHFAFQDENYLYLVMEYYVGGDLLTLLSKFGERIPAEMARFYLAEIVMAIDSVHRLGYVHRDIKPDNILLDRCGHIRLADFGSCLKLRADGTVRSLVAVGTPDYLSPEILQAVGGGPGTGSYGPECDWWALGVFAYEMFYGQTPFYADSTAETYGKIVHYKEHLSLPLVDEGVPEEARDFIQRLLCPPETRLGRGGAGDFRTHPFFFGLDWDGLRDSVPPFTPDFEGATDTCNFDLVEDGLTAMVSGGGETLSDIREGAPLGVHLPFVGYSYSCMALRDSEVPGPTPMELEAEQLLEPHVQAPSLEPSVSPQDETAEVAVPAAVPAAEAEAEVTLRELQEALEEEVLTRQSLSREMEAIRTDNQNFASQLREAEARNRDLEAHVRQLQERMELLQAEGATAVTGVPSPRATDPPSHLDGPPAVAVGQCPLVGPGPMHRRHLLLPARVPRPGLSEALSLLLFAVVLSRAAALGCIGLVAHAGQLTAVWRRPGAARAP

[9] = biological target: T3, Myotonin-protein kinase (Homo sapiens); conditions: at 10 µM
[10] = biological target: T4, Serine/threonine-protein kinase 17A (Homo sapiens) (UniProt Q9UEE5); conditions: at 1 µM
T4 sequence (whole entry): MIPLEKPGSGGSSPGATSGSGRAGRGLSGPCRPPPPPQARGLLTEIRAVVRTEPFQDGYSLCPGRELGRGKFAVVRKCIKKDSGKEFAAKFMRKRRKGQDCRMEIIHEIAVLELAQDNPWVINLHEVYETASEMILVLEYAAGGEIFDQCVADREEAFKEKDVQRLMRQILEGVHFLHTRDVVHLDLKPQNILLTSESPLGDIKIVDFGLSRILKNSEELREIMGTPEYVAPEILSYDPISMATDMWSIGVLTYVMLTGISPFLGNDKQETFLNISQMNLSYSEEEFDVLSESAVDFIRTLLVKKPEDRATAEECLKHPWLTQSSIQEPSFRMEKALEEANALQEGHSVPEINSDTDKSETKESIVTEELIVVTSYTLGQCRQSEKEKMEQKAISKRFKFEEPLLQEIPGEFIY

[11] = biological target: T4, Serine/threonine-protein kinase 17A (Homo sapiens); conditions: at 10 µM
[12] = biological target: T5, Dual specificity tyrosine-phosphorylation-regulated kinase 2 (Homo sapiens) (UniProt Q92630); conditions: at 1 µM
T5 sequence (whole entry): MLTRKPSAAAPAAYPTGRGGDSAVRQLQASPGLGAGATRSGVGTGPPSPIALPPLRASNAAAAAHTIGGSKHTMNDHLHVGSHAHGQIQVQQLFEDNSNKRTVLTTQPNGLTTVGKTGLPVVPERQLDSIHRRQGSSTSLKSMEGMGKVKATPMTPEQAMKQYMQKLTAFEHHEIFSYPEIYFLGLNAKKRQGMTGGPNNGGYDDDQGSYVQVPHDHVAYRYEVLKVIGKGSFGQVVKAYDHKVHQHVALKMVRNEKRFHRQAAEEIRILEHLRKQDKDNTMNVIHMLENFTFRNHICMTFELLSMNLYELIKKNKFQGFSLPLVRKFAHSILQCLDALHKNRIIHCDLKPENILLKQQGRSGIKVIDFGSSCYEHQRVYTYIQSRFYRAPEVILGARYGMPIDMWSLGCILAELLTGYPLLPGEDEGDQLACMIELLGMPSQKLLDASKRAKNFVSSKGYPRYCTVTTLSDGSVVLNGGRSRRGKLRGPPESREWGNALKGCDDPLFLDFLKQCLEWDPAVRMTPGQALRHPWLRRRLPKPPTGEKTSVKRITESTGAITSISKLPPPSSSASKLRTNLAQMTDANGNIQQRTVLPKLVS

[13] = biological target: T5, Dual specificity tyrosine-phosphorylation-regulated kinase 2 (Homo sapiens); conditions: at 10 µM
[14] = biological target: T6, Ephrin type-A receptor 1 (Homo sapiens) (UniProt P21709); conditions: at 1 µM
T6 sequence (whole entry): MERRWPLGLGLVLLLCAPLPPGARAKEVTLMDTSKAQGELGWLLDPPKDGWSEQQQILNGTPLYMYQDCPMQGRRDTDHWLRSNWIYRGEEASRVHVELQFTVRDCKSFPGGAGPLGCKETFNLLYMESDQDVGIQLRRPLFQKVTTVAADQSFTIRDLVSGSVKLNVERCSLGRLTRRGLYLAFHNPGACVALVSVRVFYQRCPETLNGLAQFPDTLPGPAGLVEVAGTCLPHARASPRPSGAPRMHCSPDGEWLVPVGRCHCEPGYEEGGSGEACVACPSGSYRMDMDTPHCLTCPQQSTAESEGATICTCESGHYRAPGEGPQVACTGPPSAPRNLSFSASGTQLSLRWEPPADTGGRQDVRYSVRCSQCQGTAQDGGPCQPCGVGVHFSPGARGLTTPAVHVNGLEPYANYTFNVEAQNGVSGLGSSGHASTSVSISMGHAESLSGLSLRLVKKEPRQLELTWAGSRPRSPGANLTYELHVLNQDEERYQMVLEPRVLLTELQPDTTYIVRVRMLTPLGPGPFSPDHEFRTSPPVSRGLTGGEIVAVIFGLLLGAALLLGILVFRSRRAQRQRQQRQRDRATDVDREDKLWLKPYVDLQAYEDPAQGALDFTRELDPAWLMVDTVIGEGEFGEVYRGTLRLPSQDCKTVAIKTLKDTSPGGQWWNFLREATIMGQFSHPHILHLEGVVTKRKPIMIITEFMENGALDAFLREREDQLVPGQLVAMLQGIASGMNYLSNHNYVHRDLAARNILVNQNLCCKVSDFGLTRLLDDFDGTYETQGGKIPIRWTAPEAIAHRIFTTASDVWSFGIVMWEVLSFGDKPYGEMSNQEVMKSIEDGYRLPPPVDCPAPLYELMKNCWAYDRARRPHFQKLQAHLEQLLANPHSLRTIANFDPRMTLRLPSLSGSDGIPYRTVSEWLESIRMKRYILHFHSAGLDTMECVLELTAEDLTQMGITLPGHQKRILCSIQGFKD

[15] = biological target: T6, Ephrin type-A receptor 1 (Homo sapiens); conditions: at 10 µM
[16] = biological target: Ephrin type-A receptor 2 (Homo sapiens) (UniProt P29317); conditions: at 1 µM
[17] = biological target: Ephrin type-A receptor 2 (Homo sapiens) (UniProt P29317); conditions: at 10 µM
[18] = biological target: T7, Ephrin type-A receptor 3 (Homo sapiens) (UniProt P29320); conditions: at 1 µM
T7 sequence (whole entry): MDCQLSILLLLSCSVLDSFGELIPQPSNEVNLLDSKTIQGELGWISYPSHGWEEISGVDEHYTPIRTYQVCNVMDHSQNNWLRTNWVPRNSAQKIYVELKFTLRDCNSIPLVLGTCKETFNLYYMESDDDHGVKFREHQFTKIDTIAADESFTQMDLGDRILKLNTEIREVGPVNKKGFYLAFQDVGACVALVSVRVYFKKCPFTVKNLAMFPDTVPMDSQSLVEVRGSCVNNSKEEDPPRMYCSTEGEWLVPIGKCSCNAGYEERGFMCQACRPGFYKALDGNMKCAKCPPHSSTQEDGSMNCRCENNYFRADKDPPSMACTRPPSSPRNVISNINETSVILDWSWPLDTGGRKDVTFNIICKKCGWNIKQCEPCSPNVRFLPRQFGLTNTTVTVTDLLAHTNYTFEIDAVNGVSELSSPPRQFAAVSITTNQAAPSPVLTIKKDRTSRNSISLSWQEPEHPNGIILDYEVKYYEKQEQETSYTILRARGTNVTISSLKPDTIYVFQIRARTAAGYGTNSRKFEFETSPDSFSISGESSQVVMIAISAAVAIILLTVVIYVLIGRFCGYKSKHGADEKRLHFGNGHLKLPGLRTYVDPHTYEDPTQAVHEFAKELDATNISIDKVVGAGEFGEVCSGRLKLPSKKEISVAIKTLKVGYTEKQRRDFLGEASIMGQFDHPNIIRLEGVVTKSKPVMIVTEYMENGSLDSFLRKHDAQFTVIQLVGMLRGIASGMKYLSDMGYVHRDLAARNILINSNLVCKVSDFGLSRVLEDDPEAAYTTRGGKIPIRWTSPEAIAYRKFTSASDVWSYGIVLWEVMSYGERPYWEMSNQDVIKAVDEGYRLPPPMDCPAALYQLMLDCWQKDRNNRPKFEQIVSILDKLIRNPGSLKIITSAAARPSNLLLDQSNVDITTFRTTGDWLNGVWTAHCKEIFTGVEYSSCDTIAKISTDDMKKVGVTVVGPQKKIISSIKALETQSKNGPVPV

[19] = biological target: Epidermal growth factor receptor (Homo sapiens) (UniProt P00533); conditions: at 1 µM
[20] = biological target: Epidermal growth factor receptor (Homo sapiens) (UniProt P00533); conditions: at 10 µM

Sequence of Ephrin type-A receptor 2 (Homo sapiens) (P29317 whole entry): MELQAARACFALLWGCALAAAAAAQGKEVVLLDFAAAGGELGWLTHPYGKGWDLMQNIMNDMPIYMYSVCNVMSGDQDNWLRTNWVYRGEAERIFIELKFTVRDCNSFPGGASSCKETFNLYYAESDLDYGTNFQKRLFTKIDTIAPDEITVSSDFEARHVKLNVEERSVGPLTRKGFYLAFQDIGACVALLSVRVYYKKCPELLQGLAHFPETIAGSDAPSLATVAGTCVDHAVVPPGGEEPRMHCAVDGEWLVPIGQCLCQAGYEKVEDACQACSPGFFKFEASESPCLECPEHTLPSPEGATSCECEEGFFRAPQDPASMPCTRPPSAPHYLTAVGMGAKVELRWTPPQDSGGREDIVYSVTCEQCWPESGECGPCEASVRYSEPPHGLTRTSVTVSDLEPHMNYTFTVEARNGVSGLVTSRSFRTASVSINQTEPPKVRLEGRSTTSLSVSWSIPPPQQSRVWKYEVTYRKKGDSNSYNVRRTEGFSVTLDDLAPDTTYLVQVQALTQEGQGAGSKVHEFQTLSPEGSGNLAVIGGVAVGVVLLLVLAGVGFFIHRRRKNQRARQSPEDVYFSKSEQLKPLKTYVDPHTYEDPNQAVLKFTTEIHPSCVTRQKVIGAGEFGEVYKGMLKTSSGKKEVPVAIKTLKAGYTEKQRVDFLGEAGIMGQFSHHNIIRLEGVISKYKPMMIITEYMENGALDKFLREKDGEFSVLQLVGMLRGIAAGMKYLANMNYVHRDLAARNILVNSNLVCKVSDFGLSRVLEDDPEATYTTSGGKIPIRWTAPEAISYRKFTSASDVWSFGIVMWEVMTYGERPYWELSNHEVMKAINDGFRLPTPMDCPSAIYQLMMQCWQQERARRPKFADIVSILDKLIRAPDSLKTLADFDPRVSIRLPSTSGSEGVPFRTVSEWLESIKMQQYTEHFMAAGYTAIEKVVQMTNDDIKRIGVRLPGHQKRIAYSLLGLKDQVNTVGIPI
Sequence of Death-associated protein kinase 2 (Homo sapiens) (Q9UIK4 whole entry, looked up): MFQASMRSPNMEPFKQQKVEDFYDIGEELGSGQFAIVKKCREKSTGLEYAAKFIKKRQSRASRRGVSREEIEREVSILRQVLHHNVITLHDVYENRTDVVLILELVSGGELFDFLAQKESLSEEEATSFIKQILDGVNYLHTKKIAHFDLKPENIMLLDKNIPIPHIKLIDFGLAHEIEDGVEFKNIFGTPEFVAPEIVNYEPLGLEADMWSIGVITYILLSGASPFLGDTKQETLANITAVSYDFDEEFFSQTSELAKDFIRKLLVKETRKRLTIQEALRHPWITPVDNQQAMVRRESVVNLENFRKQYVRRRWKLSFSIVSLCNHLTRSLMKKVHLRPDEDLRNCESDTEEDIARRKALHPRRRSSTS
Sequence of Death-associated protein kinase 1 (Homo sapiens) (P53355 whole entry, looked up): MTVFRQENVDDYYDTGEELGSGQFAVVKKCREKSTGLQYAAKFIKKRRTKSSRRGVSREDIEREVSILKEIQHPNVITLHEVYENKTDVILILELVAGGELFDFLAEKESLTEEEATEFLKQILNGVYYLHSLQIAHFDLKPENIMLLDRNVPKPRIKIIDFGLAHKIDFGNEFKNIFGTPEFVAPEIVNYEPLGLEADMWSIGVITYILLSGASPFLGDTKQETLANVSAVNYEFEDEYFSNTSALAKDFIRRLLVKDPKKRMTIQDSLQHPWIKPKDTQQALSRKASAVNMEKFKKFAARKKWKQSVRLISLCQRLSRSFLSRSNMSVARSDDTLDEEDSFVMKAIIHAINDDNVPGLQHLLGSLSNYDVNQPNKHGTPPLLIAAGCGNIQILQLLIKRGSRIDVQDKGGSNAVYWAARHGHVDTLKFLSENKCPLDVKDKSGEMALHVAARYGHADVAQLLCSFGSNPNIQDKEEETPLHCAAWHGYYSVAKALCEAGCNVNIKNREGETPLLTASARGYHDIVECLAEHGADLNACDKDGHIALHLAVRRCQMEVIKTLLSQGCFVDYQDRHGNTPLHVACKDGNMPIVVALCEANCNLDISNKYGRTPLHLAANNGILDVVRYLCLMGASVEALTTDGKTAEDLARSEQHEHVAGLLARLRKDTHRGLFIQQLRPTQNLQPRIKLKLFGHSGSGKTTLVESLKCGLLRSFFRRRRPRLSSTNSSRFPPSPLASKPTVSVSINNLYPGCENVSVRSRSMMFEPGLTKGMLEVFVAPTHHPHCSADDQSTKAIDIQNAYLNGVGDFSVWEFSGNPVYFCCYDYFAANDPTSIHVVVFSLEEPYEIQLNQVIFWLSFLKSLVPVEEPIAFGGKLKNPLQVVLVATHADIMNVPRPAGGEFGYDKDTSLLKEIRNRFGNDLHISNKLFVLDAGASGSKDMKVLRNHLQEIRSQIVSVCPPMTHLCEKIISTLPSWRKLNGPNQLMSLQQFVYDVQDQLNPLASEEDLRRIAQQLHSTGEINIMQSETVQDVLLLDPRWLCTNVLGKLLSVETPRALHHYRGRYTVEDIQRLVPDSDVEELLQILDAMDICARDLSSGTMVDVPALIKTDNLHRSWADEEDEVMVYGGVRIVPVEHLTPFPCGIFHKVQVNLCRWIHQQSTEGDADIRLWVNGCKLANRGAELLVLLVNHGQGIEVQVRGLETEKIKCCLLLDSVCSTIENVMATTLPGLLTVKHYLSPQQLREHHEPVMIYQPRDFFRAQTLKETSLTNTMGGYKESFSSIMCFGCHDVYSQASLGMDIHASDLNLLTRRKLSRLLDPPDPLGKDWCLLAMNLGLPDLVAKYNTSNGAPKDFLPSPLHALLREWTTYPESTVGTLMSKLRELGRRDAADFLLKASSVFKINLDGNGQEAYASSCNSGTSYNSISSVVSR
Sequence of Epidermal growth factor receptor (Homo sapiens) (P00533 whole entry): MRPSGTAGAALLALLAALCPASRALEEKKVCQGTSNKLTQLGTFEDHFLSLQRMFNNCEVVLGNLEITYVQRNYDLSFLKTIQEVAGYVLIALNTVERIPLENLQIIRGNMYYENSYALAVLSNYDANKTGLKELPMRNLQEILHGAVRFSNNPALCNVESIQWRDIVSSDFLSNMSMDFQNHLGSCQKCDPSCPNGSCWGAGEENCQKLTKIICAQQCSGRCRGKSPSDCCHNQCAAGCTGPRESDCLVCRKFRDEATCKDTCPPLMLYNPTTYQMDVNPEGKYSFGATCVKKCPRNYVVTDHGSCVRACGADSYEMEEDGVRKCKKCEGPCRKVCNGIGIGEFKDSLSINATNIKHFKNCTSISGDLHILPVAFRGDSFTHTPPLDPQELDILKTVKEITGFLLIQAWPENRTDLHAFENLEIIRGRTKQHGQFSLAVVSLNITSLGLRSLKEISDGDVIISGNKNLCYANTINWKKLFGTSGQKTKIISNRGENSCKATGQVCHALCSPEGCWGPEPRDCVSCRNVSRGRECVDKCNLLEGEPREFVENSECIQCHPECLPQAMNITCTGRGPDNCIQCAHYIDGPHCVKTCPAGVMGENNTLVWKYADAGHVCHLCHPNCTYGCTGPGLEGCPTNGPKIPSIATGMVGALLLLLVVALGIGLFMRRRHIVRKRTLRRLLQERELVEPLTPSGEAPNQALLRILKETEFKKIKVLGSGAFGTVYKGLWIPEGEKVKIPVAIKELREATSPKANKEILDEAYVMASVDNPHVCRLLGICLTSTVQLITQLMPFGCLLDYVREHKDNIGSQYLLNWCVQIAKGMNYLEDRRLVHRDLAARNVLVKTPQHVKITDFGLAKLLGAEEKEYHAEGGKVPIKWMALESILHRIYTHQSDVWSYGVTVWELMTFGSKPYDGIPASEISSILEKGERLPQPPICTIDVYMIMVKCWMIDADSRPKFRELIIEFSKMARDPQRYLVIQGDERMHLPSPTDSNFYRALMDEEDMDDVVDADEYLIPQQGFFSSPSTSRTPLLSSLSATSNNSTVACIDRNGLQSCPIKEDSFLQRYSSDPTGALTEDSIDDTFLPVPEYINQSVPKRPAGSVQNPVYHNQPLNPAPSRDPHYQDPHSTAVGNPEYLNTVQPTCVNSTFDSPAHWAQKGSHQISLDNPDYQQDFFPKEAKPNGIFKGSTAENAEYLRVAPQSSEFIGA

SMILES | residual activity [1] [%] | residual activity [2] [%] | residual activity [3] [%] | residual activity [4] [%] | residual activity [5] [%] | residual activity [6] [%] | residual activity [7] [%] | residual activity [8] [%] | residual activity [9] [%] | residual activity [10] [%] | residual activity [11] [%] | residual activity [12] [%] | residual activity [13] [%] | residual activity [14] [%] | residual activity [15] [%] | residual activity [16] [%] | residual activity [17] [%] | residual activity [18] [%] | residual activity [19] [%] | residual activity [20] [%]
O=c1c2ccccc2[nH]c(=S)n1CCN1CCC(=C(c2ccc(F)cc2)c2ccc(F)cc2)CC1 | 62 | 109 | 104 | 91 | 79 | 104 | 87 | 105 | 108 | 71 | 90 | 102 | 96 | 95 | 89 | 116 | 100 | 109 |  | 
N#CC(C#N)=C(N)/C(C#N)=C/c1ccc(O)cc1 | 92 | 99 | 97 | 94 | 47 | 116 | 97 |  | 148 | 91 |  | 85 | 93 |  |  |  |  |  |  | 
N#Cc1cnc2cnc(NCc3cccnc3)cc2c1Nc1ccc(F)c(Cl)c1 | 55 | 14 | 2 |  |  | 80 | 53 | 100 | 69 | 30 | 32 |  |  | 95 | 79 | 96 | 87 | 96 |  | 
O=C1Nc2cc(Br)ccc2/C1=C1/Nc2ccccc2/C1=N\O | 46 | 50 | 26 | 89 | 76 | 74 | 37 | 110 | 84 | 8 | 10 |  |  | 99 | 92 | 27 | 20 | 25 | 66 | 33
